Data taken from PubChem BioAssay AID720540 (National Center for Advancing Translational Sciences (NCATS), 2013).
The whole screen tested about 1,300 compounds, of which about 460 (35%) were called active. Roughly 39% stayed inconclusive and do not appear here. The list shows a part of the results. Values without a mark were called inactive. Calls come from the whole dose curve; as a rule, active = well fitted inhibition curve with a large enough effect; inconclusive = small, poorly fitted or top-dose-only effect; inactive = flat fitted curve, though single readings scatter.

The molecules below were run against Protein phosphatase EYA2 (Homo sapiens) (UniProt O00167) (assay: qHTS for Inhibitors of the Phosphatase Activity of Eya2: Confirmatory Assay for Cherry-picked Compounds). Conditions: purified EYA2 phosphatase activity, qHTS confirmation; series mostly up to 46.1 µM; activity change, negative = inhibition: at the top concentration.
Procedure, shortened: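 Eya2 (0.2 uM working solution) preincubated 10 min at room temperature with compound in pH 7.5 HEPES buffer with MgCl2, BSA, DTT. OMFP added (50 uM working solution), 10 min more; fluorescence 485/525 nm, normalized to EGTA and DMSO.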
Note: nearly all actives have a fitted effect of over 65% in size.
Potency is the fitted concentration of half-maximal effect.
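Throughout, for activity change, negative = inhibition: 0% = DMSO wells and -100% = EGTA control giving full inhibition.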

Chain of Protein phosphatase EYA2 (Homo sapiens) (O00167 whole entry, looked up): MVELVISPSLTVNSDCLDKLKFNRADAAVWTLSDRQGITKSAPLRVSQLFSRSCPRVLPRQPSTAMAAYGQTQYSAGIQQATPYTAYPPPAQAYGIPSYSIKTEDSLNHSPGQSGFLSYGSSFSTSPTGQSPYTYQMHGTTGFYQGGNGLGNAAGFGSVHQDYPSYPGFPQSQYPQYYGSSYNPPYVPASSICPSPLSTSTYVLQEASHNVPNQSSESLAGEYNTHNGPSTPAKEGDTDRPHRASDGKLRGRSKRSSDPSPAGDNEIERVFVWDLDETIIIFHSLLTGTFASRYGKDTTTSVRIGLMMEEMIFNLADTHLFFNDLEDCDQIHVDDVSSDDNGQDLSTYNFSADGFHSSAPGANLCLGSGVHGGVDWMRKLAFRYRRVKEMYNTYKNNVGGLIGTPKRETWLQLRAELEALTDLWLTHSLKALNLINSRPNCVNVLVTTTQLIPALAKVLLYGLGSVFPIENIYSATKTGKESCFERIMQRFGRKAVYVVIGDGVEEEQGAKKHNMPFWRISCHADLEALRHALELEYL

SMILES	activity change, negative = inhibition [%]	Potency
CN(C)c1ccc(C(=C2C=CC(=[N+](C)C)C=C2)c2c(O)c(S(=O)(=O)[O-])cc3cc(S(=O)(=O)O)ccc23)cc1		7.57 µM (active)
COc1ccc(-c2csc(-c3ccc(C(=O)O)cc3)n2)cc1	-19.6	
O=c1c(O)c(-c2ccc(O)cc2O)oc2cc(O)cc(O)c12		8.49 µM (active)
CN(C)c1ccc(/C=C/c2ccnc3ccc(-c4ccccc4)cc23)cc1		21.3 µM (active)
COc1ccccc1NC(=O)CCCCCN1C(=O)c2cccc3cccc(c23)C1=O	-15.8	
CSCCC(=O)Nc1nc(-c2ccccn2)cs1		19 µM (active)
Cc1nc(S/C(=C\c2ccc(-c3ccc(C(=O)O)c(Cl)c3)o2)C(=O)O)n[nH]1		15.1 µM (active)
COc1cccc2c1C(=O)/C(=C/c1ccc(N(C)C)cc1)C2		4.26 µM (active)
Cn1c(=O)n(CCO)c(=O)c2c1nc(Br)n2Cc1ccccc1	-3.69	
COc1ccc(C(=O)C2CCCN(C(=O)c3cccc(N(C)C)c3)C2)cc1OC (stereo not given)	-24.1	
O=C1N=c2ccccc2=C1c1sc(Nc2cccc(O)c2)nc1O	-24.2	
O=C(CCn1c(=O)oc2ccccc21)NCc1ccc2c(c1)OCO2	-2.46	
COc1ccc(-n2c(SCC(=O)Nc3cc(C(=O)O)ccc3C)nc3ccccc3c2=O)cc1Cl		8.49 µM (active)
O=C(CSc1nnc2c(n1)[nH]c1ccccc12)Nc1ccc(S(=O)(=O)Nc2ncccn2)cc1		5.36 µM (active)
NC(=O)c1c(NC(=O)c2ccc(N3C(=O)CCC3=O)cc2)sc2c1CCCC2		1.51 µM (active)
O=C1c2cccc3cccc(c23)C(=O)N1CCCN1CCN(c2ccc(F)cc2)CC1		15.1 µM (active)
O=C(NNC(=O)c1cc2cc(Br)ccc2oc1=O)c1ccc(O)cc1	-7.2	
O=C(O)CC(C(=O)O)N1C(=O)/C(=C/C=C/c2ccco2)SC1=S (stereo not given)		3.79 µM (active)
COC(=O)c1ccc(OC(=O)c2cccs2)cc1		10.7 µM (active)
Cc1ccc(C(=O)Oc2ccc3ccc(=O)oc3c2)cc1		1.9 µM (active)
Oc1c(Br)cc(Br)cc1CNc1cccc2cccnc12		7.57 µM (active)
C=C(C)COc1ccc(-c2nc(N)nc(C)c2-c2ccc(OC)cc2)c(O)c1		7.57 µM (active)
O=C(O)c1ccc(Nc2nc(-c3ccccc3)nc3ccccc23)cc1		8.49 µM (active)
CCOc1cc(/C=C2/NC(=O)NC2=O)cc(Br)c1OCc1ccc(C(=O)O)cc1		21.3 µM (active)

SMILES	activity change, negative = inhibition [%]	Potency
O=C(COc1ccccc1/C=C1/NC(=O)NC1=O)Nc1ccccc1	-25.6	
CN(C)c1ccc(C=C2C=Cc3ccccc32)cc1		3.79 µM (active)
CC12CC3(C)CC(C)(C1)CC(C(=O)NC(=S)N1CCOCC1)(C2)C3	-20	
CCOC(=O)Cc1nnc(NC(=O)C(CC)Sc2nnc3c4ccccc4n(C)c3n2)s1 (stereo not given)		16.9 µM (active)
COc1cc(NC(=O)c2cccs2)c(OC)cc1NC(=O)CCn1nnc2ccccc21		16.9 µM (active)
CC1Cc2ccccc2N1NC(=O)c1ccc(Cl)c(S(N)(=O)=O)c1 (stereo not given)	-5.79	
Cc1nc(C)c(-c2csc(Nc3ccc(O)c(C(=O)O)c3)n2)s1		19 µM (active)
Cc1cnc(C(=O)Nc2ccccc2-c2ccc(C)o2)cn1	-7.17	
CC(C)OCCCNC(=O)c1ccccc1NC(=O)C1=CSCCO1	-8.43	
CCOc1ccc(NC(=O)C2CC(=O)N(CCc3ccc(OC)c(OC)c3)C2)cc1OCC (stereo not given)		12 µM (active)
CCN(CC)c1ccc(/C=N/N2CCN(Cc3ccccc3Cl)CC2)cc1		7.57 µM (active)
Cc1ccc(C(=O)Oc2cc(C)n(C)c(=O)c2)cc1		1.51 µM (active)
O=C(/C=C/c1ccccc1)Oc1cccc2cccnc12		6.75 µM (active)
COc1ccc([C@H]2CC(=O)C=C(c3ccnc4ccc(Cl)cc34)C2)cc1	-22.9	
CCOc1ccc(NC(=O)COc2cccc3cccnc23)cc1S(=O)(=O)N1CCCC1		19 µM (active)
C[C@H](CCC(=O)NCC(=O)O)[C@H]1CC[C@H]2[C@@H]3[C@H](O)C[C@@H]4C[C@H](O)CC[C@]4(C)[C@H]3C[C@H](O)[C@]12C	-6.72	
Cc1oc2c(Cl)c(Cl)c(O)c(CN(C)C)c2c1C(=O)c1ccc(Cl)cc1		19 µM (active)
O=C(Oc1ccc(C(=S)N2CCOCC2)cc1Cl)c1ccccc1F		8.49 µM (active)
COc1ccccc1-n1c(SCC(=O)Nc2cc(C)on2)nc2c(c1=O)SCC2	-20.4	
Cn1c(=O)n(Cc2ccc(F)cc2)c(=O)c2c1nc1n2CCN1Cc1ccco1		16.9 µM (active)
COc1ccccc1OCC(=O)Nc1ccc(C(=O)Nc2ccccc2C(=O)O)cc1		16.9 µM (active)
C1=Cc2ccccc2/C1=C\c1cc2c3c(c1)CCCN3CCC2		7.57 µM (active)
CCOC(=O)CN1C(=O)/C(=C2\SC(=S)N(NC(=O)c3cccnc3)C2=O)c2ccccc21		19 µM (active)
CC(C)N=c1cc2n(-c3ccc(Cl)cc3)c3ccccc3nc-2cc1Nc1ccc(Cl)cc1		1.9 µM (active)

SMILES	activity change, negative = inhibition [%]	Potency
Cc1cc(NC(=O)CSc2nnc(Nc3ccccc3F)s2)no1	-3.99	
COC(=O)C(Sc1ccc(Cl)cc1)C1SC(=S)N(Cc2ccccc2)C1=O (stereo not given)	-27.9	
O=c1c(O)cccc2cc(O)c(O)c(O)c12		8.49 µM (active)
Brc1ccc(CSc2ccc3nnc(-c4ccccn4)n3n2)cc1		19 µM (active)
Cc1ccc(Nc2nnc(SCC(=O)c3c(N)n(C4CC4)c(=O)[nH]c3=O)s2)cc1C	-26.1	
COc1cc(/C=C2/C=Cc3ccccc32)ccc1N(C)C		6.75 µM (active)
CCc1ccc2[nH]c3nc(SCC(=O)NCC4CCCO4)nnc3c2c1 (stereo not given)		6.01 µM (active)
O=C(Oc1ccc(C(=S)N2CCOCC2)cc1)c1ccccc1F		6.01 µM (active)
CCCNC(=O)C1(C)CCN(Cc2cccc(OC(=O)c3ccccc3)c2)C1 (stereo not given)	-16.6	
Cc1ccc(-c2csc(NC(=O)c3ccccc3F)c2C(=O)O)cc1		7.57 µM (active)
Nc1[nH]nc2ncc3cc4ccccc4nc3c12		15.1 µM (active)
O=c1c2ccccc2c(C=Nc2cccc(S(=O)(=O)NC3=NCCCCC3)c2)c(O)n1Cc1ccccc1	-13.3	
CN(C)c1ccc(/C=C2\C=Cc3ccccc32)c(Cl)c1		6.75 µM (active)
COc1ccc(N(CC(=O)N2CCCCC2)S(=O)(=O)c2c(C)nn(C)c2C)cc1	-2.46	
COc1ccc(NC(=O)c2ccc(COc3ccccc3)o2)c(OC)c1	-18.8	
COc1ccc(S(=O)(=O)N2CCC3CC2c2cc(N4CCOCC4)ccc23)cc1 (stereo not given)	17.1	
CC1CCC2C(=O)N(c3ccc(C(=O)Oc4cccc5cccnc45)cc3)C(=O)C2C1 (stereo not given)		8.49 µM (active)
O=C(CCS(=O)(=O)c1ccc(Br)cc1)N1CCCCCC1	-25.4	
COc1ccc(N2CCN(C(c3ccco3)c3sc4nc(C)nn4c3O)CC2)cc1 (stereo not given)	-27.1	
O=C1NC(=O)/C(=C\c2ccccc2OCc2cccc([N+](=O)[O-])c2)N1	-27.6	
COc1ccccc1C(CCNCc1ccc(N(C)C)cc1)c1ccc(OC(C)C)cc1 (stereo not given)		6.01 µM (active)
Cc1cc(C)n2nc(C(=O)NC3CCCc4ccccc43)nc2n1 (stereo not given)	-9.93	
Cc1cccc(C#Cc2ccccc2)n1	10.3	
Cc1cc(=O)n2[nH]c(Nc3cccc(Cl)c3)nc2n1	-20.9	

SMILES	activity change, negative = inhibition [%]	Potency
CN1N/C(=C\c2ccccc2)N=C2C(=O)N(C)C(=O)N=C21		12 µM (active)
O=C(O)c1ccc(-c2ccc(/C=c3/sc4nc5ccccc5n4c3=O)o2)cc1Cl		5.36 µM (active)
CC1(C)CC(=O)c2c(oc3ccc(NS(=O)(=O)c4cccc5cccnc45)cc23)C1	-15.7	
COC(=O)c1c(C)[nH]c(C(=O)C(C)OC(=O)C2CC(=O)N(c3ccc(C)cc3)C2)c1C (stereo not given)	-26	
Cc1nn(-c2ccccc2)c2c1C(c1cccnc1)N1C=C(S(=O)(=O)N3CCCCC3)C=CC1=N2 (stereo not given)	-26.3	
COc1ccc(NC(=O)c2[nH]c(C)c(C(C)=O)c2C)cc1Cl	-25.3	
O=C(O)c1ccc2c(=O)n3cc(C(=O)c4ccccc4O)cc(Cl)c3nc2c1		15.1 µM (active)
COc1cccc(NC(=O)c2ccc3c(c2)CCN3S(C)(=O)=O)c1	-14.2	
COc1cc2[nH]cc(C(=O)NCc3ccccc3)c(=O)c2cc1OC		5.36 µM (active)
O=C(Nc1nc(-c2ccccn2)cs1)C1CC(=O)N(c2ccc3c(c2)OCCO3)C1 (stereo not given)		7.57 µM (active)
O=C(NC1CCCCC1)N1CCN(C2CCCCC2)CC1	2.04	
CN(C)C(CNC(=O)c1ccc2c(c1)S(=O)(=O)c1ccccc1C2=O)c1ccco1 (stereo not given)	-29.2	
COc1ccc(C(=O)N2CCOCC2)cc1S(=O)(=O)N1CCCc2ccccc21	-12.4	
N#Cc1c(N)n(-c2ccc(C(=O)O)cc2)c2nc3ccccc3nc12		16.9 µM (active)
Cc1ccc(C(=O)Oc2ccc(C(=O)COC(=O)c3cnccn3)cc2)cc1		0.478 µM (active)
Cn1c(=O)cc2c3c(c(N4CCCCC4)ccc31)C(=O)c1ccccc1-2		3.38 µM (active)
CCN(CC)c1ccc(NC(=S)NC(=O)c2cccs2)cc1		13.5 µM (active)
Nc1nc2c(c(=O)[nH]1)C(c1cccc3ccccc13)C1=C(N2)c2ccccc2C1=O (stereo not given)		7.57 µM (active)
CCCC(=O)NC(=S)Nc1sc2c(c1C(N)=O)CCC2	0.48	
CN(C)c1ccc(/C=C2\C=Cc3ccccc32)cc1[N+](=O)[O-]		6.75 µM (active)
CCN(CC)c1ccc(/C=C2\C=Cc3ccccc32)cc1		6.75 µM (active)
c1ccc2cc(CSCc3nc4ccccc4[nH]3)ccc2c1	-26.1	
COc1cc(OC)c(OC)cc1/C=C/c1nccc2ccccc12		7.57 µM (active)
